This note sets out measurements from ChEMBL document CHEMBL1201862, “PubChem BioAssay data set” (2004).

The campaign covered roughly 400,000 compounds. About 2,100 (0.53%) were called active. Inconclusive results (about 14%) are left out. No rule for the calls is given here. What follows is part of a selection rich in actives, with near analogues and random picks from the rest.

The target in the assay is Ataxin-2 (Homo sapiens) (UniProt Q99700). The assay is described as follows: qHTS for Inhibitors of ATXN expression. Format: functional. For orientation: qHTS replaces the single test concentration by a dilution series.
Sequence of Ataxin-2 (Homo sapiens) (Q99700 whole entry): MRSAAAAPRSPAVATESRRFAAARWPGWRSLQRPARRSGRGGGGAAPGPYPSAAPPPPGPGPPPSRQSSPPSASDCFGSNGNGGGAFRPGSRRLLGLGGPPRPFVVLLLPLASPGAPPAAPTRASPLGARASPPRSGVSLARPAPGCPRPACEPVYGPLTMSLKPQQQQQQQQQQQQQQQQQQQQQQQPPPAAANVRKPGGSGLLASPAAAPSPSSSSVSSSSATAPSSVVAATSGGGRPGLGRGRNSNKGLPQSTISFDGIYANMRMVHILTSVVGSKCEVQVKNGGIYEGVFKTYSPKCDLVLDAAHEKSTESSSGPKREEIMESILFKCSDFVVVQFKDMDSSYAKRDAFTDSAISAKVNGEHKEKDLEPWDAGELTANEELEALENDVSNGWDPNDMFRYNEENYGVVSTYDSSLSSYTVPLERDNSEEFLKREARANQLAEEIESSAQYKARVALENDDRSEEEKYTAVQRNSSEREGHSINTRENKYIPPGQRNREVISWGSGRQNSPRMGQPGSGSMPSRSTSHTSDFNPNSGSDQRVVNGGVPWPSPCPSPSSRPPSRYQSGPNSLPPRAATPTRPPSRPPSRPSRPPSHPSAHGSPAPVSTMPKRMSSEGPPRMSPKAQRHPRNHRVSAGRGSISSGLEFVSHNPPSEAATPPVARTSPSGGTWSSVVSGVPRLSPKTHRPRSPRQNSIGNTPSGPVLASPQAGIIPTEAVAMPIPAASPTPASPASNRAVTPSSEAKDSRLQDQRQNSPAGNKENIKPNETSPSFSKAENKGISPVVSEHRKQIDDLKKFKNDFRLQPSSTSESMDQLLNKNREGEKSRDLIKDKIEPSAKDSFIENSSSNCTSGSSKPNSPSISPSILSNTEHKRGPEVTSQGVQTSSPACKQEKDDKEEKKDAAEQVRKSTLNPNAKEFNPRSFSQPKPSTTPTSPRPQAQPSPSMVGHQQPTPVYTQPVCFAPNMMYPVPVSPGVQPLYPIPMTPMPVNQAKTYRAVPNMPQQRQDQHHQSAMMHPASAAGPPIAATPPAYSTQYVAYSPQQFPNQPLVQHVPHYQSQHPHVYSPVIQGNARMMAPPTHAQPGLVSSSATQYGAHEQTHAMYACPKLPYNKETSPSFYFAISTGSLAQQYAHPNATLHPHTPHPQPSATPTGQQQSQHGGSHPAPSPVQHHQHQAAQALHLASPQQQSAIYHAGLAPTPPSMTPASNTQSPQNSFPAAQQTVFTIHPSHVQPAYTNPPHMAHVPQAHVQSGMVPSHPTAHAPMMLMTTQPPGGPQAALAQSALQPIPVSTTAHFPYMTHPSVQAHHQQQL
With `C/C(CC(=O)Nc1cccc(C(F)(F)F)c1)=N\NC(=O)c1ccncc1`, the Potency result is “inactive”.

As for `O=C(Nc1cc2c(=O)n(-c3ccc(Oc4ccccc4)cc3)ccc2oc1=O)c1ccccc1`, the Potency result was “inactive”.

Turning to `CCCN(C(=O)c1cccc(S(=O)(=O)N2CCCc3ccccc32)c1)C1CCS(=O)(=O)C1` (centres undefined), the Potency entry is “inactive”.

Consider `COc1ccc(C(=O)OCC(=O)N2CCOCC2)cc1S(=O)(=O)N1CCOCC1`, for which the Potency result is “inactive”. In the case of `CC(=O)/N=c1\c(C#N)cc2c(=O)n3ccccc3nc2n1Cc1ccccc1`, the Potency result is “inactive”. The value for `COn1c(C)c(C)c2c3nonc3ccc21` was “inactive”; that for `Cc1ccc(/C=C2\Oc3c(ccc(O)c3CN3CCN(C)CC3)C2=O)cc1` was “inactive”. The value for `N#C/C(=C\c1ccc(N2CCOCC2)o1)C(=O)NCCc1ccccc1` was “inactive”; that for `CC(C)(C)OC(=O)NCCCCCNC(=O)c1[nH]cnc1C(=O)Nc1cc(Br)ccc1F` was 39.8 µM (active).

`COc1ccc(CCNC(=O)COc2ccc(S(=O)(=O)NC3CCCCC3)cc2Cl)cc1`: the Potency is 35.5 µM (active). For `Cc1ccc(-n2nc3c(N4CCCC(C(=O)NCCc5ccccc5)C4)nnc(C)c3c2C)cc1` (centres undefined), the Potency is 20 µM (active). In the case of `COc1ccc(CC(=O)Nc2sc3c(c2C(=O)Nc2cccc(Cl)c2)CCCCC3)cc1` it was 28.2 µM (active); in that of `Cn1c(O)c(/C=N/NC(=O)c2cc3ccccc3cc2O)c2ccccc21`, “inactive”. `Cc1c(C#N)c(NC(=O)CCl)n(Cc2cccs2)c1C`: the Potency is 11.2 µM (active). The value for `CCC(=O)Oc1ccc2c(c1)OC1(OC(C)=O)OC(C)CC1=C2C` (centres undefined) was “inactive”; that for `O=C(N/N=C/c1cc2c3c(c1O)CCCN3CCC2)c1ccccc1O` was “inactive”. Regarding `C=C1c2ccccc2N=C(S)N1Cc1ccc2c(c1)OCO2`, the Potency result was “inactive”. In the case of `CCOc1ccc(-c2csc(/C(C#N)=C\c3ccc(O)c([N+](=O)[O-])c3)n2)cc1` it was 8.91 µM (active).

`COc1ccccc1-c1cc(C(F)(F)F)nc(S(=O)(=O)CCCC(=O)Nc2cc(C)on2)n1`: the Potency was 14.1 µM (active). With `Cc1ccc2[nH]c3c(c2c1)SC(C)(C)CC3=O`, the Potency entry was “inactive”.

As for `COc1ccc(/C=C/C(=O)Nc2cccnc2)cc1OC`, the Potency result was “inactive”. The value for `COc1ccc(CN=C(Nc2ccccc2)SC2CC(=O)NC2=O)cc1` (centres undefined) was “inactive”; that for `C=CC[C@@H](Cc1ccc(F)cc1)C(=O)OC[C@H]1CCCN1C(=O)[C@H](CC=C)CC(=O)N(CCO)Cc1ccccc1` was 35.5 µM (active); that for `O=S(=O)(NCc1csc(-c2cccs2)n1)c1ccc(Cl)cc1` was “inactive”. In the case of `COc1ccc(-c2c(C)c3ccc(O)c(CN4CCN(CCO)CC4)c3oc2=O)cc1OC` it was “inactive”.

Regarding `CC(=O)Cc1cc(O)c2ccccc2c1OC(=O)c1ccccc1`, the Potency entry is “inactive”. Take `C/C(=C\c1ccccc1)C(=O)c1c(C)cc(C)nc1O`: the Potency result is “inactive”. The value for `CCCCN(C)CC(O)Cn1cc(/C=C/C(=O)c2ccc(OC)c(OC)c2)c2ccccc21` (centres undefined) was “inactive”; that for `CCOc1ccc2nc(N3CCOCC3)nc(C)c2c1` was “inactive”; that for `Cn1c2ccccc2c2nnc(NN)nc21` was “inactive”. For `N#CC1=C(N)Oc2cc(N)ccc2C1c1ccccc1Cl` (centres undefined), the Potency result was “inactive”. In the case of `Cc1ccc2cc(C#N)c(NCc3ccccc3)nc2c1` it was “inactive”; in that of `O=S(=O)(Nc1ccc(C(O)(C(F)(F)F)C(F)(F)F)cc1)c1cccc2ccccc12`, 44.7 µM (active); in that of `NC(=O)c1cc2ccc(O)cc2o/c1=N\Cc1ccccc1`, “inactive”. In the case of `Cc1cccn2c(=O)c3cc(C(=O)NCC4CCCO4)c(=N)n(C4CCCCC4)c3nc12` (centres undefined) it was “inactive”; in that of `Cc1ccc(NC(=O)C(Nc2cccc(C)c2)c2ccccc2)cc1` (centres undefined), “inactive”; in that of `O=C(CN1C(=O)NC(Cc2c[nH]c3ccccc23)C1=O)Nc1cccc(S(=O)(=O)N2CCCC2)c1` (centres undefined), “inactive”. As for `Cc1c(N=C2N=C(NC(=O)c3ccc(F)cc3)c3ccccc32)c(=O)n(-c2ccccc2)n1C`, the Potency result was “inactive”. In the case of `O=C1c2cccc(NCCCNCCO)c2C(=O)c2cccc(NCCCNCCO)c21` it was 15 µM (active). In the case of `CCCc1cc(=O)oc2c3c(ccc12)OCN(Cc1ccccc1OC)C3` it was “inactive”; in that of `Fc1cccc(CNCc2ccc3c(c2)OCO3)c1`, “inactive”; in that of `CN1CCN(c2ccc3sc(-n4ccc5ccccc54)nc3c2)CC1`, 39.8 µM (active). Consider `COc1ccc(CCN(Cc2cc3cc(C)ccc3nc2O)C(C)=O)cc1OC`, for which the Potency result was “inactive”. Take `COCCN=C(S)N1CCN(c2cccc(C(F)(F)F)c2)CC1`: the Potency result is “inactive”. In the case of `Cc1sc2ncnc(N/N=C/c3cccc(O)c3)c2c1C` it was “inactive”. In the case of `O=[N+]([O-])c1ccc(-c2nc(-c3ccncc3)no2)cc1` it was “inactive”. In the case of `Cc1ccc(CN2CCSCC2)cc1` it was “inactive”; in that of `Cc1ccc(Cn2ncc(Cl)c(Cl)c2=O)cc1`, 39.8 µM (active).

Regarding `Cc1ccc2c(c1)C(c1ccccc1)N(C(=O)COc1ccc(Cl)cc1Cl)CC(=O)N2` (centres undefined), the Potency is 28.2 µM (active). In the case of `CC(C)C[C@H](N)c1nnc(S(=O)(=O)Cc2ccc(F)cc2)o1` it was 31.6 µM (active); in that of `Cc1ccc(CCNC(=O)c2cc(S(=O)(=O)N3CCOCC3)cn2C)cc1`, “inactive”; in that of `COc1ccc(CNC(=O)CCC(=O)c2ccccc2)cc1`, “inactive”. For the compound `COc1ccc(C23CC4CC(CC(C4)C2)C3)cc1C(=O)NCCN(C)C`, the Potency was 22.4 µM (active). Turning to `Cc1ccc(C(C)NC(=O)C23CC4CC(CC(C4)C2)C3)cc1` (centres undefined), the Potency entry is “inactive”.

In the case of `CCOC(=O)COc1ccc2c(C#N)c3ccccn3c2c1`, the Potency result is “inactive”. Turning to `c1ccc(COc2ccccc2CNC23CC4CC(CC(C4)C2)C3)cc1`, the Potency is 20 µM (active). `COC(=O)C1=C(C)N(Cc2ccccc2)C(NCc2ccccc2)=N[C@H]1c1cccc(F)c1`: the Potency is 31.6 µM (active). Regarding `COc1ccc2nc(S)cc(C)c2c1`, the Potency result was “inactive”. With `Cc1cc(C)c2cc3c(N)c(C(=O)N4CCc5ccccc5C4)sc3nc2c1`, the Potency result is “inactive”. In the case of `Cc1ccc(CN2C(=O)CC(c3ccc(Cl)cc3)c3c(C)nn(-c4nc(C)cc(C)n4)c32)cc1` (centres undefined) it was 39.8 µM (active); in that of `CCOC(=O)CN1C(=O)S/C(=C\c2ccc3c(c2)OCO3)C1=O`, “inactive”. `O=c1ccc2cc3c4c(c2o1)CCCN4CCC3`: the Potency result was “inactive”. The value for `Cc1ccc(Cn2c(=O)c3ccccc3n3nc(C)cc23)cc1` was “inactive”; that for `N#Cc1c(N2CCCC2)ccc(Br)c1Cl` was “inactive”. In the case of `C[C@@H]1CN([C@H](C)CO)S(=O)(=O)c2ccc(C#C[C@@H](C)O)cc2O[C@@H]1CN(C)Cc1ccc(-c2ccccc2)cc1`, the Potency is 20 µM (active). For the compound `CCC(C)[C@@H](NC(=O)OC(C)(C)C)c1nnc(S(=O)(=O)Cc2cccc(C)c2)o1` (some centres undefined), the Potency is 22.4 µM (active). In the case of `C=C1CC(COc2ccc3c(C)c(Cl)c(=O)oc3c2)(c2ccccc2)OC1=O` (centres undefined) it was 9.47 µM (active); in that of `CCCn1c(=N)c(C(=O)NCc2cccnc2)cc2c(=O)n3cccc(C)c3nc21`, “inactive”; in that of `CCOc1cc(/C=C2\C(=N)N3N=C(CC(=O)N4CCCCC4)SC3=NC2=O)ccc1O`, “inactive”.
